Most compounds without a hit are left out; they make up all but 1.9% or so of the library.
MsrA act: bovine methionine sulfoxide reductase A activation | 360,000 compounds, 0.3% hits | AID 602163 | purified bovine MsrA, absorbance read-out | activation, % at 10.6 µM; in the data active = activation above about 7.5%;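 also: 0% = vehicle and 100% = reference activator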
PLCb3 inh: PLC-beta3 (human) inhibition, primary screen | Purified PLC-beta3, fluorogenic substrate, fluorescence | inhibition, % at 12.2 µM | 370,000 compounds, 0.18% hits | AID 720704; in the data active = inhibition above about 11%;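 also: 0% = median of compound wells on plate and 100% = full blocker control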
PLC-gamma1 inh: blocks human PLC-gamma1 enzyme activity; P19174; purified PLC-gamma1, fluorogenic substrate, fluorescence; inhibition, % at 12.2 µM; 370,000 compounds, 0.84% hits; AID 720700; in the data active = inhibition above about 9.5%
Target sequence (P19174 whole entry, looked up): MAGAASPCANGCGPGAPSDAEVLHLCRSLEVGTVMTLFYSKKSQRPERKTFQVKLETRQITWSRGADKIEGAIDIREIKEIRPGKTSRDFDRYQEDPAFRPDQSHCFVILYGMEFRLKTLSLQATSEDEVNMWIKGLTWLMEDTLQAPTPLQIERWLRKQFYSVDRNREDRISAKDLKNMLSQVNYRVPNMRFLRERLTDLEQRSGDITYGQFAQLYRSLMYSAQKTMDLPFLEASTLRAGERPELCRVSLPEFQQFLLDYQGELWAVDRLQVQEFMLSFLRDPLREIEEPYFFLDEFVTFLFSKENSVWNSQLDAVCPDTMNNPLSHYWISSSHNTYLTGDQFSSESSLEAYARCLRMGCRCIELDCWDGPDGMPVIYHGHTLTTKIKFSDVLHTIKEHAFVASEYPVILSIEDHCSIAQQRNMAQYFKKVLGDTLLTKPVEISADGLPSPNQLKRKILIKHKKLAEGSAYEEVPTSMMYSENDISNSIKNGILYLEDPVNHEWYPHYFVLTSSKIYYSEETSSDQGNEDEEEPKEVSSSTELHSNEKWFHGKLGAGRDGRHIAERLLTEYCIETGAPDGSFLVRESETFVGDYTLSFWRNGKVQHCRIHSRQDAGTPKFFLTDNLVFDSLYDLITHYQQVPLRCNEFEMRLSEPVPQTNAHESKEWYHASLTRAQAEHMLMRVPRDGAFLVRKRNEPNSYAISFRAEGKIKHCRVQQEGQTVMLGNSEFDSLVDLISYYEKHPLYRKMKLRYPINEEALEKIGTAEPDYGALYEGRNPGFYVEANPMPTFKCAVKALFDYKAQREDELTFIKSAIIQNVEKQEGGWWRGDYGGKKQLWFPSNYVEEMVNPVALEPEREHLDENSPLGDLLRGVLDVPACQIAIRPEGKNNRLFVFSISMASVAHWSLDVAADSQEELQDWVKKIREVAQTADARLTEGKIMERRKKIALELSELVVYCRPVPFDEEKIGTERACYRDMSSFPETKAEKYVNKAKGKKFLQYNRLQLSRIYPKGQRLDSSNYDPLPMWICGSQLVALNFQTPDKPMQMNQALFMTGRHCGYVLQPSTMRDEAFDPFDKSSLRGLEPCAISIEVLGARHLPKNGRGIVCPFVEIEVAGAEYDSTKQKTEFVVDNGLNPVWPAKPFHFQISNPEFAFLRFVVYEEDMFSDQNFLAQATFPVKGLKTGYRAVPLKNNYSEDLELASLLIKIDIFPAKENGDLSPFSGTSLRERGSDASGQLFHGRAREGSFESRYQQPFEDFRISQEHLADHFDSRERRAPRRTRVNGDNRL
MsrA inh: bovine MsrA inhibition | purified bovine MsrA, absorbance read-out | inhibition, % at 15.5 µM | 360,000 compounds, 0.75% hits | AID 651718;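 also: 0% = vehicle wells with enzyme and 100% = reference inhibitor wells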
MsrA inh confirm: confirmation of bovine MsrA inhibitors. shares compounds with MsrA inh. purified bovine MsrA, absorbance read-out. inhibition, % at 15.5 µM. 2,300 compounds, 41% hits;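 also: coupled to thioredoxin reductase with NADPH and selenocystamine and DMSO as substrate; 0% = vehicle only and 100% = full effect of reference inhibitor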
Numbers without * were called inactive; i = inactive; . = no result given. Rule as the data show it, unless noted: active = inhibition above about 4.5%; inactive = the rest.

SMILES	MsrA act	PLCb3 inh	PLC-gamma1 inh	MsrA inh	MsrA inh confirm
COC(=O)[C@]1(CC(C)C)NC=C(C(=O)c2ccccc2)[C@@H]1c1cccc(C(F)(F)F)c1	.	-5.2	-4.4	0.3	.
CC(C)C[C@@H]1COc2cc(F)ccc2S(=O)(=O)N1C	.	3.0	0.7	.	.
CCN1C(=O)/C(=C\c2nc3ccccc3c(=O)n2CC)c2ccccc21	-10.4	1.0	2.9	4.7*	1.1
Cc1ccc2nc(-c3ccc(NC(=O)c4ccco4)cc3)[nH]c2c1	-4.7	.	.	.	.
C(=N\n1cnnc1)/c1nc2ccccc2[nH]1	-3.2	i	i	4.9*	2.2
COc1ccc(N/N=C(\C=N\O)C(=O)c2ccc(OC)cc2)cc1	-6.3	-1.9	-4.6	10.7*	5.0*
COc1ccccc1NS(=O)(=O)c1cc([N+](=O)[O-])ccc1N/N=C/c1c[nH]c2ccccc12	-0.9	-5.1	-4.3	0.0	.
Cc1ccc(C(=O)Nc2cc(C(C)C)c(O)c(C(C)C)c2)cc1	-2.8	-14.4	4.1	0.4	.
COC(=O)[C@]12C[C@H](CC(=O)NCc3cccc(C(F)(F)F)c3)C(=O)N(Cc3ccc(Cl)cc3Cl)C1=C[C@H](COCc1ccccc1)O[C@@H]2C	.	2.5	1.7	.	.
Fc1cccc(/C=N/Nc2nc3ccccc3[nH]2)c1	.	-59.5	-39.8	4.7*	4.0
O=C(Nc1ccc2nc(-c3cccs3)[nH]c2c1)c1ccco1	-5.5	-124.7	-102.2	4.7*	3.2
CCC(C(=O)OCC(=O)Nc1cccc(C(C)=O)c1)c1ccccc1 (stereo unspecified)	-3.9	-3.6	-3.1	1.9	.
CC(=O)Nc1ccc(S(=O)(=O)N(CCCN2CCOCC2)Cc2cccs2)cc1	-3.9	1.6	0.1	-0.2	.
Cc1ccc(/C=c2\sc3n(c2=O)CN(c2cccc(Br)c2)CN=3)o1	-3.9	-24.3	-18.9	1.7	.
CCCc1nc(SCc2ccccn2)c2c(=O)n(C)c(=O)n(C)c2n1	-2.8	1.8	5.8	10.9*	9.2*
COc1cc(/C=N/NC(=O)c2ccncc2)ccc1OCCN1CCCCC1	3.4	-19.6	-9.5	5.4*	2.4
CCCCC(=O)N/N=C/c1ccc(-c2ccc([N+](=O)[O-])cc2)o1	-6.4	-45.8	-31.0	1.2	.
CCOC(=O)CCCNC(=O)OC1CCC12CCC(c1ccccc1)CC2 (stereo unspecified)	.	-5.4	-1.6	.	.
N#CC(C#N)=Cc1c[nH]c(=O)c(C#N)c1Nc1ccccc1	-2.4	i	i	5.4*	2.4
CCn1cc(/C=C(\NC(=O)c2ccccc2)C(=O)NCCCN2CCOCC2)c2ccccc21	-3.2	-9.6	0.7	4.7*	4.2
N#Cc1ccc(S(=O)(=O)NC(=O)[C@H]2O[C@@H](n3ccc(=O)[nH]c3=O)[C@H](O)[C@@H]2O)cc1	.	8.2	7.3	1.0	.
COc1ccc(-c2cc(C(=O)OCC(=O)N3CCOCC3)c3ccccc3n2)cc1	-6.0	i	i	4.7*	1.4
COc1cc(/C=N/NC(=O)c2ccc(N)cc2)ccc1OC(=O)c1cccc(C)c1	-4.7	-54.5	-30.3	1.6	.
COCc1cc(C)n(CC(=O)N/N=C/c2ccc(-c3ccc(Cl)c(C(=O)O)c3)o2)c(=O)c1C#N	-6.2	-27.5	-24.9	9.1*	9.7*
COc1ccc(-c2cc3ccc(OC(C)C(=O)O)cc3oc2=O)cc1 (stereo unspecified)	-7.0	i	i	5.7*	4.3
SMILES	MsrA act	PLCb3 inh	PLC-gamma1 inh	MsrA inh	MsrA inh confirm
CC(C)CN(CC(C)C)S(=O)(=O)c1cc([N+](=O)[O-])ccc1N1CCCCCC1	-4.1	-2.8	-3.9	-0.1	.
CN(C)c1ccc(/C=N/NC(=O)c2cc(=O)[nH]c3ccccc23)cc1	-2.4	-27.6	-7.4	7.1*	4.5
COc1ccc(NC(=O)/C=C/c2ccc(Br)o2)cn1	-6.8	-2.5	-3.3	5.3*	1.9
O=C(O)CC/C(=N\Nc1ccc(S(=O)(=O)N2CCOCC2)cc1[N+](=O)[O-])c1cccs1	-11.6	2.3	5.8	4.9*	4.7*
COc1ccc(C2=NS(=O)(=O)N(C)C(C(=O)NCc3cccs3)=C2)cc1OC	-1.6	-29.7	-24.8	4.7*	1.7
CCCN1CCN(CCCNC(=O)CN2C(=O)COc3ccc(C(C)(C)C)cc32)CC1	0.3	1.4	0.2	-1.4	.
C=CCCC1CN(Cc2ccc(OC)cc2)S(=O)(=O)c2c(cccc2N(C)S(=O)(=O)c2ccc(C)cc2)O1 (stereo unspecified)	.	0.3	1.6	0.1	.
O=C(O)CC1S/C(=N\N=C2\C(=O)Nc3ccccc32)N(c2ccc(O)cc2)C1=O (stereo unspecified)	-2.2	-3.9	2.6	5.9*	3.8
COc1cc(N/C(=C\C(=O)c2ccccc2)c2ccccc2)ccc1Cl	.	0.6	-0.6	0.8	.
N#C/C(=C\c1cccs1)C(=O)NCc1cccnc1	-8.8	2.0	1.7	5.5*	4.2
CCSc1nc(C2CC2)cc(-c2ccco2)c1C#N	-5.2	-1.2	-0.5	-0.3	.
COC(=O)[C@]12C[C@H](CC(=O)N3CCC(c4ccccc4)CC3)C(=O)N(Cc3ccc4c(c3)OCO4)C1=C[C@H](C(C)(C)C)O[C@@H]2C	.	3.5	1.4	0.5	.
O=C(CCS(=O)(=O)c1ccc(Br)cc1)Nc1ccc2c(c1)OCO2	-9.7	-5.3	-4.5	-0.7	.
COc1ccc(C(=O)c2[nH]c(N)c(C(=O)c3c[nH]c4ccccc34)c2-c2ccc(F)c(OC)c2)cc1	.	-60.3	-16.4	0.6	.
COCc1cc(C)nc(OCC(=O)N/N=C/c2ccc(C)o2)c1C#N	-5.3	-3.4	-3.4	6.7*	2.4
Cc1cc(C)c2c3c(sc2n1)C(c1cccc(F)c1)C(C#N)=C(N)O3 (stereo unspecified)	-3.3	-335.0	-223.6	10.2*	3.9
O=C(O)c1ccc2c(=O)n3c(nc2c1)/C(=C/c1cccc(O)c1)CC3	-7.5	-18.2	-6.6	5.0*	4.4
COC(=O)[C@]12C[C@H](CC(=O)NCCCN3CCCC3=O)C(=O)N(Cc3cccc4ccccc34)C1=C[C@H](C(C)C)O[C@@H]2C1CC1	.	1.6	1.3	.	.
Cc1ccc(S(=O)(=O)/N=C2\C=C(NS(=O)(=O)c3ccccc3)C(=O)c3ccccc32)c(C)c1	-7.6	-3.7	-0.1	-0.7	.
CC12CCC(CC1=O)C2(C)C (stereo unspecified)	-0.1	4.4	6.3	0.3	.
CCN(C(=O)c1c([N+](=O)[O-])cnn1C)c1ccccc1	-2.6	2.4	3.0	-0.8	.
CCCCc1c(-c2cccc(F)c2)ncn1CCc1ccccc1OC	6.2	4.0	0.5	0.4	.
COc1cc(/C=N\NC(=O)c2c(C)nc3cc(C)ccn23)ccc1O	-10.7	-27.4	-21.4	7.1*	6.4*
CSc1nn(CCC#N)c(=O)[nH]c1=O	.	5.1	-1.1	0.3	.
COc1ccc(C(=O)N/C(=C\c2cn(C)c3ccccc23)C(=O)NCCN2CCOCC2)cc1OC	-11.7	-24.2	-13.8	4.8*	4.3
NC(=O)c1ccc(NC(=O)CSc2nnc(-c3ccccc3)n2-c2ccccc2)cc1	.	2.5	0.5	.	.
C=CCNc1nc(N)c([N+](=O)[O-])c(NCCO)n1	-4.8	-0.7	8.3	5.0*	4.8*
COc1ccc(-c2cc(C(=O)N3CCC3)c3ccccc3n2)cc1OC	-3.8	-194.3	-157.6	5.4*	3.1

Screening results from PubChem.
